# Reference: ChEMBL document CHEMBL1961873, “Compounds: GSK PKIS; Assays: Nanosyn kinase panel” (2012)
# How the values were obtained:
# [1] = test system: Tyrosine-protein kinase ABL1 (Homo sapiens), P00519 [T315I]; conditions: at 1 µM
# [2] = test system: Tyrosine-protein kinase ABL1 (Homo sapiens), P00519 [Y253F]; conditions: at 0.1 µM
# [3] = test system: Tyrosine-protein kinase ABL1 (Homo sapiens), P00519 [Y253F]; conditions: at 1 µM
# [4] = biological target: Tyrosine-protein kinase ABL1 (Homo sapiens) (UniProt P00519); conditions: at 0.1 µM
# [5] = biological target: Tyrosine-protein kinase ABL1 (Homo sapiens) (UniProt P00519); conditions: at 1 µM
# [6] = biological target: ALK tyrosine kinase receptor (Homo sapiens) (UniProt Q9UM73); conditions: at 0.1 µM
# [7] = biological target: ALK tyrosine kinase receptor (Homo sapiens) (UniProt Q9UM73); conditions: at 1 µM
# [8] = biological target: Tyrosine-protein kinase ABL2 (Homo sapiens) (UniProt P42684); conditions: at 0.1 µM
# [9] = biological target: Tyrosine-protein kinase ABL2 (Homo sapiens) (UniProt P42684); conditions: at 1 µM
# [10] = biological target: Tyrosine-protein kinase receptor UFO (Homo sapiens) (UniProt P30530); conditions: at 0.1 µM
# [11] = biological target: Tyrosine-protein kinase receptor UFO (Homo sapiens) (UniProt P30530); conditions: at 1 µM
# [12] = biological target: Tyrosine-protein kinase Blk (Homo sapiens) (UniProt P51451); conditions: at 0.1 µM
# [13] = biological target: Tyrosine-protein kinase Blk (Homo sapiens) (UniProt P51451); conditions: at 1 µM
# [14] = biological target: T1, Cytoplasmic tyrosine-protein kinase BMX (Homo sapiens) (UniProt P51813); conditions: at 0.1 µM
# T1 sequence (whole entry): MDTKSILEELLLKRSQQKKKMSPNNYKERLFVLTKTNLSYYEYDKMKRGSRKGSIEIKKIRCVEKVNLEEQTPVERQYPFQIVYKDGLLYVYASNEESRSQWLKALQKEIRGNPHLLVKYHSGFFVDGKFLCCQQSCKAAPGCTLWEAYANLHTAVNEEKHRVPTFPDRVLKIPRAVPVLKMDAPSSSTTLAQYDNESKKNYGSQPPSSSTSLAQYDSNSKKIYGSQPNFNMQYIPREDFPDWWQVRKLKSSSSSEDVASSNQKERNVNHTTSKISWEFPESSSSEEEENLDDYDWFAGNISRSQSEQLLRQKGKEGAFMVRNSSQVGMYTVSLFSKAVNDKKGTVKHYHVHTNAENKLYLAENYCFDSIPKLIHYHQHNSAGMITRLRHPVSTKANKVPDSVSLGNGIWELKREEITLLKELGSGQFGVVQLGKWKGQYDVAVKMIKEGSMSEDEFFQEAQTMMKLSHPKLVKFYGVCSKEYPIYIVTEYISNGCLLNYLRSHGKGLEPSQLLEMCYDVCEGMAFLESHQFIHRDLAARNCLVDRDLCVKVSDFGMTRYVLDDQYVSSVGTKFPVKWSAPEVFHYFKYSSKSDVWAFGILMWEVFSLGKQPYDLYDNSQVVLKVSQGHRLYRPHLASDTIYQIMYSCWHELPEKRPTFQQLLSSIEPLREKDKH
# [15] = biological target: T1, Cytoplasmic tyrosine-protein kinase BMX (Homo sapiens); conditions: at 1 µM
# [16] = biological target: Protein-tyrosine kinase 6 (Homo sapiens) (UniProt Q13882); conditions: at 0.1 µM
# [17] = biological target: Protein-tyrosine kinase 6 (Homo sapiens) (UniProt Q13882); conditions: at 1 µM
# [18] = biological target: Tyrosine-protein kinase BTK (Homo sapiens) (UniProt Q06187); conditions: at 0.1 µM
# [19] = biological target: Tyrosine-protein kinase BTK (Homo sapiens) (UniProt Q06187); conditions: at 1 µM
# [20] = biological target: Tyrosine-protein kinase CSK (Homo sapiens) (UniProt P41240); conditions: at 0.1 µM;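 also: value given is the averaged percent inhibition of CSK kinase activity, from the GSK PKIS kinase inhibitor set screening panel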
# Tyrosine-protein kinase CSK (Homo sapiens), sequence (P41240 2-450 limits assumed): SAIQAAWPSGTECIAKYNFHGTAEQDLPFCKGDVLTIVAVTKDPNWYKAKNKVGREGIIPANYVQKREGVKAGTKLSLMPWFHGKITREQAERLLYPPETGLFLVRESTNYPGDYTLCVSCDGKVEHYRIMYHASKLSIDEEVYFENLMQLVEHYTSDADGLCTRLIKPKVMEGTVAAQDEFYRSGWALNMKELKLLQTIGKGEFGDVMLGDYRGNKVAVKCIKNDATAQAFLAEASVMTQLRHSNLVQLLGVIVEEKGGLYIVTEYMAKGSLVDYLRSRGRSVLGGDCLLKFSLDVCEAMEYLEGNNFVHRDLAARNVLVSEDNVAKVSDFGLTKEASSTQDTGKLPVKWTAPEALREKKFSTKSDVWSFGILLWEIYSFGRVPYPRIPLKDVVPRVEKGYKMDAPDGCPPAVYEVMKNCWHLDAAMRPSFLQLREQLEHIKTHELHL
# Tyrosine-protein kinase BTK (Homo sapiens), sequence (Q06187 whole entry): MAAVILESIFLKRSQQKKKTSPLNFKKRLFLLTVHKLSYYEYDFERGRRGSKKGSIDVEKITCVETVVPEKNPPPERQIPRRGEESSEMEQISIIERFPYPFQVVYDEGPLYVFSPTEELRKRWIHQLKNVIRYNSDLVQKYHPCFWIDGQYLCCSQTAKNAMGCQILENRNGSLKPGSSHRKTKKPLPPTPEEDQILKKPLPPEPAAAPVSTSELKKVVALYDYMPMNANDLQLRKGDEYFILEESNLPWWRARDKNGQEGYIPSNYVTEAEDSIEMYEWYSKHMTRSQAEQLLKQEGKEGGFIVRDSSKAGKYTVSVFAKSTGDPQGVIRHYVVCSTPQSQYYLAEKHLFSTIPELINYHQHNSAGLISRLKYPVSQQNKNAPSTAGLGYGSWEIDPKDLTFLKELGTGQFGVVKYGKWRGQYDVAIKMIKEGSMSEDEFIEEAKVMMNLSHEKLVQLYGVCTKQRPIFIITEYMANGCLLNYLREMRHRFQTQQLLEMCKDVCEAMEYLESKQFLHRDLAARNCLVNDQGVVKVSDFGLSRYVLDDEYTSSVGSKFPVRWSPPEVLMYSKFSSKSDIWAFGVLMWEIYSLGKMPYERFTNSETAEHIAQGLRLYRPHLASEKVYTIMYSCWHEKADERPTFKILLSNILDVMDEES
# ALK tyrosine kinase receptor (Homo sapiens), sequence (Q9UM73 19-1620 limits assumed): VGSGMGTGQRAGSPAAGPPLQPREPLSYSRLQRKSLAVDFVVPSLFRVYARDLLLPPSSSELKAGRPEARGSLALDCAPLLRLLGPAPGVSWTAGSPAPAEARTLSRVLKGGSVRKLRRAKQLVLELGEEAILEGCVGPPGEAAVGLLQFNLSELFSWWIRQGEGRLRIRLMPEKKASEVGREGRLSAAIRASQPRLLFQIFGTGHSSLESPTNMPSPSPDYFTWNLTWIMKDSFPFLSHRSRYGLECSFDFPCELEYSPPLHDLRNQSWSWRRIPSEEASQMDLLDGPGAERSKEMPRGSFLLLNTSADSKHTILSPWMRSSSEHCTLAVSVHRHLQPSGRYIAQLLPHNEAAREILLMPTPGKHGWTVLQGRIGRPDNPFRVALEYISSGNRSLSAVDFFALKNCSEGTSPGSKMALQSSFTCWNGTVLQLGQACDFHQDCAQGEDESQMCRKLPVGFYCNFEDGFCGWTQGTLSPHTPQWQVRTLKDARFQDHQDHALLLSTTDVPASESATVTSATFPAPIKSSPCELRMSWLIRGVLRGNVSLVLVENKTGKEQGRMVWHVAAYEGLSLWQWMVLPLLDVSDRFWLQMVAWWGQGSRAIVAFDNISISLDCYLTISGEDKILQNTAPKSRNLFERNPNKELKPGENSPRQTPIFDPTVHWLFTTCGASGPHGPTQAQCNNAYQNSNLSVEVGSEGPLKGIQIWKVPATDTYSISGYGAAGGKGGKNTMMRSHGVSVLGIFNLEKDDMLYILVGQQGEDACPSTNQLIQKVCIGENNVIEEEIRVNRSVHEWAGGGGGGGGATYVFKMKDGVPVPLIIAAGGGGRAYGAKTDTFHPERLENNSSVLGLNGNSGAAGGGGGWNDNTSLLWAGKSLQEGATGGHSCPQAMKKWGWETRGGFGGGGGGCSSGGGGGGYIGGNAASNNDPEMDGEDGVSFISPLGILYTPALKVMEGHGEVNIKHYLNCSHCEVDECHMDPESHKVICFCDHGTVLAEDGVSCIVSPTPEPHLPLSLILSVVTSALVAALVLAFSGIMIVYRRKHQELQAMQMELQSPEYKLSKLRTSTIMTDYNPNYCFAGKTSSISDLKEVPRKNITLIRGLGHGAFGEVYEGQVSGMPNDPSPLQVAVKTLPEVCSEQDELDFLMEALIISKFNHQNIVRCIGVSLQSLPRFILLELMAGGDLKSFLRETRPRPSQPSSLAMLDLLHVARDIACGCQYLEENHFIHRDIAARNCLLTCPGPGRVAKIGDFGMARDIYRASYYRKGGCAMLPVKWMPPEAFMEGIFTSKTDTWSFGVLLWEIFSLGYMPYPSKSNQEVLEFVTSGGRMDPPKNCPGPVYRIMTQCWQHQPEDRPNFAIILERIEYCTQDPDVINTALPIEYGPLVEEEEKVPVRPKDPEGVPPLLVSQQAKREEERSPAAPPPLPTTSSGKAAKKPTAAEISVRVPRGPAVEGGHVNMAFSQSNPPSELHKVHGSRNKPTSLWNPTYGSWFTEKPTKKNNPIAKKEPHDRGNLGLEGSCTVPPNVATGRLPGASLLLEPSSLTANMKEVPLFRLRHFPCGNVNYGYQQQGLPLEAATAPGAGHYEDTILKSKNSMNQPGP
# Tyrosine-protein kinase Blk (Homo sapiens), sequence (P51451 2-505 limits assumed): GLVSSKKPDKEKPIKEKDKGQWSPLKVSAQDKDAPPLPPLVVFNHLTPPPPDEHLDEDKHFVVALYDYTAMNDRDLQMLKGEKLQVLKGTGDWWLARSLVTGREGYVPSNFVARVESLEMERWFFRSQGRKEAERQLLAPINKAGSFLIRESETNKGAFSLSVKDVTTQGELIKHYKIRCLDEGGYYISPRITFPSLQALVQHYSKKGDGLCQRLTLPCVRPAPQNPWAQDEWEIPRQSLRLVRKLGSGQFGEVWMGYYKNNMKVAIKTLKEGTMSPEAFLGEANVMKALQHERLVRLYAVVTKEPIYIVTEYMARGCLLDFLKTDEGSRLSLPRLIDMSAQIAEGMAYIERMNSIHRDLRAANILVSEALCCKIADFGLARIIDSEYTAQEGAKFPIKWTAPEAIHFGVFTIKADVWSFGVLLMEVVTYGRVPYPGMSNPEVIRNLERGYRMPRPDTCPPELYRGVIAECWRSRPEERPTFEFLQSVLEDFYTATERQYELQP
# Protein-tyrosine kinase 6 (Homo sapiens), sequence (Q13882 whole entry, looked up): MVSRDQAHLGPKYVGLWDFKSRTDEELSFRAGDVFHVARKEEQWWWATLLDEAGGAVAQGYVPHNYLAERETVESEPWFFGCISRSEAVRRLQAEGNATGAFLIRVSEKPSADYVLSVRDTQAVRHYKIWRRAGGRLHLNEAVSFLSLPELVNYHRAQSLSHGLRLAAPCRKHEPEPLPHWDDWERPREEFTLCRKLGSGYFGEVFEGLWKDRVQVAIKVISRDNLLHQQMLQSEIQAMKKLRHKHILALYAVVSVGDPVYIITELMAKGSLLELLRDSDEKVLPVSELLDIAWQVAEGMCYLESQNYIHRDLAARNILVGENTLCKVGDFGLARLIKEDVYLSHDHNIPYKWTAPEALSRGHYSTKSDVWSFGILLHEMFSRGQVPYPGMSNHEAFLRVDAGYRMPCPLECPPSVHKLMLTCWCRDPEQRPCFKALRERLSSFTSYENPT
# Tyrosine-protein kinase ABL2 (Homo sapiens), sequence (P42684 whole entry): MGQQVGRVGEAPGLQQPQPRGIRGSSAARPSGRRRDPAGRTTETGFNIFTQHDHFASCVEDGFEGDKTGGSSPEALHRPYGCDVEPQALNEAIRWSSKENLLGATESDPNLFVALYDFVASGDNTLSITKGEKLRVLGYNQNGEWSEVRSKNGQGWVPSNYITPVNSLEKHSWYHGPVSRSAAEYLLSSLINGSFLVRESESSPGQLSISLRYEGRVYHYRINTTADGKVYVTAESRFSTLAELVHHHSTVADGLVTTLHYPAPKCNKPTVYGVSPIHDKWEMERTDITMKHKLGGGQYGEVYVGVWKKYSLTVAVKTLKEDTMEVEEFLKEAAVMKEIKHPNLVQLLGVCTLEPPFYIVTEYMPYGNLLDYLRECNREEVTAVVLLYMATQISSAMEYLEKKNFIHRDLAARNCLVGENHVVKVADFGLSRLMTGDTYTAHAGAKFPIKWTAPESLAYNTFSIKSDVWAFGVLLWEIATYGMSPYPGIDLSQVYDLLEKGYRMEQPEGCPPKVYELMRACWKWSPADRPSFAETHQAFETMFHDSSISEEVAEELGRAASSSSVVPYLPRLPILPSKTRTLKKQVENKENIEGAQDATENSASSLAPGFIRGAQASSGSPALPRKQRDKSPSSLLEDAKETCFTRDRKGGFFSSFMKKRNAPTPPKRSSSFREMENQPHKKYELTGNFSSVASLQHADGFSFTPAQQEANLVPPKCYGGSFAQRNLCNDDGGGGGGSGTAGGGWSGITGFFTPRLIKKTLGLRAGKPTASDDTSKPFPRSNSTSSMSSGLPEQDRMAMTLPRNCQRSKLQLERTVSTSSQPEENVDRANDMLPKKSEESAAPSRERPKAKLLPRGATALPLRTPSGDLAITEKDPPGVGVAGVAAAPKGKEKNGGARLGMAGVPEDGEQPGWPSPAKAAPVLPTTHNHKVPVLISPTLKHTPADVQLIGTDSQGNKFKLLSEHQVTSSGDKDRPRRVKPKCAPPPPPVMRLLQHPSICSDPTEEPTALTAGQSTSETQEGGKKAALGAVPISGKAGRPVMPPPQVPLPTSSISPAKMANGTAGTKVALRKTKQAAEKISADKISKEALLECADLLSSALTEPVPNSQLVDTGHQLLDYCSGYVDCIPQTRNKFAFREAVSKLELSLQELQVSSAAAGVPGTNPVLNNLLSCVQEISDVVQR
SMILES,inhibition [1] [%],inhibition [2] [%],inhibition [3] [%],inhibition [4] [%],inhibition [5] [%],inhibition [6] [%],inhibition [7] [%],inhibition [8] [%],inhibition [9] [%],inhibition [10] [%],inhibition [11] [%],inhibition [12] [%],inhibition [13] [%],inhibition [14] [%],inhibition [15] [%],inhibition [16] [%],inhibition [17] [%],inhibition [18] [%],inhibition [19] [%],inhibition [20] [%]
CS(=O)(=O)CCNCc1ccc(-c2ccc3ncnc(Nc4ccc(OCc5ccccc5)c(Br)c4)c3c2)o1,1.57,4.14,4.05,3.09,2.83,-0.91,1.84,0.83,4.36,-6.75,-7.91,-0.29,3.05,3.44,0.49,4.61,11.8,-3.57,-0.34,0.44
NCc1ccc(-n2c(-c3nonc3N)nc3cnccc32)cc1,0.9,4.15,2.66,4.78,3.54,6.31,17.3,4.87,6.75,-7.21,-1.85,3.21,4.2,5.93,4.77,5.04,5.62,-0.77,0.66,3.09
NC(=O)c1ccc(Oc2nccc(-c3c(-c4ccc(F)cc4)ncn3C3CCNCC3)n2)cc1,2.27,3.97,3.32,4.17,2.89,4.85,4.45,2.35,3.64,-7.67,-8.36,3.48,3.04,5.3,7.95,3.36,6.07,-0.49,0.73,3.03
Clc1ccc(CNc2nccc(-c3cnn4ncccc34)n2)cc1,2.99,2.53,4.96,1.08,8.86,-0.45,3.1,3.17,7.59,1.22,2.45,1.31,3.34,-1.56,2.62,0.74,3.52,0.65,1.7,3.92
NC(=O)c1cc(-c2ccncc2)cc(-c2ccccc2)c1N,3.04,8.23,40.8,7.61,40.2,3.8,5.19,6.19,54.2,-7.51,-6.8,3.86,17.5,11.8,49.6,5.89,36.9,1.6,11.8,5.98
Fc1ccc(-c2ncn(C3CCNCC3)c2-c2ccnc(Oc3ccc4c(c3)OCO4)n2)cc1,3.48,4.71,4.75,5.17,9.1,4.91,6.26,5.06,9,-7.21,-5.79,4.26,5.32,5.5,5.87,4.19,5.5,-0.46,0.77,3.85
Fc1ccc(-c2nc3n(c2-c2ccncc2)CCS3)cc1,2.55,3.68,5.02,-1.35,3.25,-0.77,0.29,0.16,4.56,-7.95,-3.95,–,-0.49,2.02,4.87,-1.54,4.07,-2.44,-3.5,7.37
COC(=O)Nc1nc2ccc(Sc3ccc(NC(=O)Nc4cc(C(F)(F)F)ccc4F)cc3)cc2[nH]1,72.3,3.61,31.3,3.45,33,1.12,2.57,11.8,58.9,1.61,10.9,0.49,2.36,3.33,-0.17,1.16,1.4,2.12,2.1,1.7
O=C1NC(=O)C(c2cccc(Cl)c2)=C1Nc1ccc(Cl)c(C(=O)O)c1,4.06,1.35,3.2,3.49,5.5,1.24,3.05,3.74,-0.4,-4.48,-3.02,2.33,0.47,8.42,2.62,3.64,5.12,-0.87,0.33,1.29
C[C@@H](Oc1cc(-n2cnc3ccc(OC4CCN(C)CC4)cc32)sc1C(N)=O)c1ccccc1Cl,7.51,3.29,13.1,0.35,7.3,-0.85,5.48,-1.57,2.18,-8.27,-3.62,-0.86,-0.94,4,6.6,2.72,3.15,-4.65,-3.35,2.4
O=C(Nc1n[nH]c2cc(-c3cc(F)ccc3F)ccc12)C1CC1,74,13.8,49.6,8.06,51.4,2.02,4.05,3.87,19,-7.5,-2.71,1.38,4.54,1.69,3.35,1.78,2.23,-1.19,-2.01,3.87
Fc1ccc(-c2ncn(C3CCNCC3)c2-c2ccnc(Oc3ccc(F)c(F)c3)n2)cc1,1.7,1.79,2.98,-1.26,-1.29,-1,1.5,-1.34,0.3,–,-4.58,-1.88,-2.13,3.36,3.49,2.61,5.39,-4.19,-4.23,2.54
CS(=O)(=O)CCNCc1cc(-c2cc3c(Nc4ccc(OCc5cccc(F)c5)c(Cl)c4)ncnc3s2)cs1,4.55,2.36,4.31,3.45,6.21,2.96,4.5,2.95,6.38,-7.56,-6.81,2.61,5.05,3.9,7.31,1.27,5.98,-1.08,0.76,1.58
CCc1cccc(CC)c1/C=C/c1cncc(C(=O)NC)c1,4.76,5.29,22.2,8.06,45.9,2.66,4.03,5.58,12.9,-2.3,-1.28,2.14,4.46,0.51,4.87,2.78,3.98,2.48,2.98,1.29
O=C(Nc1n[nH]c2nc(-c3ccc(O)cc3)c(Br)cc12)C1CC1,87.7,22.1,67.1,22.8,72.6,23.9,72.3,7.68,25.7,-7.6,-7.01,4.29,15.4,3.85,13.4,3.18,11.1,-0.08,0.5,8.35
